From PubChem
Shiga inhibitor: Shiga toxin inhibition. hit rate 9.2% among 290,000. Vero cells, Shiga toxin protein synthesis inhibition reporter. inhibition, % at 38.7 µM. AID 2315; in the data active = inhibition mostly above about 28%, no sharp cut-off; inactive = mostly below about 43%; also: 0% is about no effect
CHX counter: affects cycloheximide protein synthesis inhibition readout, counter-screen; max response, %; AID 2314; hit rate 12% among 300,000; cell reporter, cycloheximide protein synthesis inhibition counterscreen; in the data active = max response mostly above about 13%, no sharp cut-off; inactive = mostly below about 14%; also: read at 38.3 µM for the half of the compounds with a filed dose; 0% is about no effect
Lassa entry inh: inhibitors of Lassa virus binding or cell entry | Potency, µM (top dose mostly 37.9 µM), for the others: at the highest dose activity change, negative = inhibition, usual class: inhibitors | hit rate 1.2% among 300,000 | Lassa virus pseudotype entry inhibition, cell reporter; calls by dose curve; tested in HEK293 cells; also: potency is read from the fitted curve at half-maximal effect; % is scaled to controls: 0 for no effect and ±100 for the full control effect; nearly all actives have a fitted effect of over 50% in size
Marburg entry inh: inhibitors of Marburg virus binding or cell entry. Marburg virus pseudotyped entry inhibition, cell reporter. hit rate 1.8% among 300,000. Potency, µM (titrated, usually from 37.8 µM), inactives show top-dose activity change, negative = inhibition, most hits filed as inhibitors; calls by dose curve; tested in HEK293 cells; also: potency is read from the fitted curve at half-maximal effect; % is scaled to controls: 0 for no effect and ±100 for the full control effect
FMDV inh: antivirals against foot and mouth disease virus; FMDV antiviral cell-based qHTS; Potency, µM (highest dose often 57.9 µM), for the others: top-dose activity change, negative = inhibition, actives largely listed as inhibitors; hit rate 1.2% among 410,000; AID 1159524; calls by dose curve; tested in HEK293T cells; also: read-out not given here; potency is read from the fitted curve at half-maximal effect; % is scaled to controls: 0 for no effect and ±100 for the full control effect; nearly all actives have a fitted effect of over 45% in size
HCV inhibitor: blocks hepatitis C virus | Potency, µM (highest dose often 41.8 µM), for inactives: top-dose activity change, negative = inhibition, actives largely listed as inhibitors | hit rate 3.4% among 340,000 | Huh7.5.1 HCVcc-Cre infection, luciferase reporter, 44 h; active = well fitted inhibition curve with a large enough effect; inconclusive = small, poorly fitted or top-dose-only effect, or another doubt; inactive = no such curve, though single readings can be large or run the other way; also: potency is read from the fitted curve at half-maximal effect; % is scaled to controls: 0 for no effect and ±100 for the full control effect
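Reporter virus HCVcc-Cre (~0.5 moi) infects cells exposed to compound; seeding density 1,000 cells/well with 4 h settling beforehand. Luminescence, 15 sec read, taken 44 h post-infection following a 15 min RT substrate incubation.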
The depositor's hits bear a star; u = inconclusive; x = not tested or not shown; [ ] = dose if it differs, or a comment. The list is not random: actives were taken first. Their share in the collection is about 13%.

SMILES	Shiga inhibitor	CHX counter	Lassa entry inh	Marburg entry inh	FMDV inh	HCV inhibitor
Cc1nc2ccccc2c(=O)n1/N=C/c1ccccc1O	88*	37*	u	u	-4%	4%
CCC(C)Sc1ccc([C@@H]2[C@@H]3C(=O)N(C)C(=O)[C@@H]3[C@]3(C(=O)OC)CCCCN23)cc1OC (stereo partly specified)	x	x	x	x	-19%	-5%
COc1ccc(Cc2noc(-c3ccc(C)cc3)n2)cc1	72*	29*	-15%	3%	18%	-1%
O=C(NCc1ccco1)Nc1ccc(OC(F)(F)F)cc1	20	18*	x	-3%	27%	-16%
O=C1[C@H]2[C@@H](c3ccc(F)cc3)N3C(=O)N(c4ccc(Br)cc4)C(=O)[C@@]3(Cc3ccc(Cl)cc3)[C@H]2C(=O)N1C1CCCCC1	8	-2	x	x	-17%	2%
Oc1c(C=Nc2cccnc2)sc2ccccc12	95*	50*	-1%	17%	13%	2%
COc1ccc(N[C@H]2CC(=O)N(C)C2=O)cc1	x	x	x	4%	x	x
COc1ccc(Nc2nc(-c3cccs3)nc3ccccc23)c(OC)c1	22	5	u	u	-15%	11µM*
Cc1cc(Cl)c(S(=O)(=O)N2CCN(c3ccc(F)cc3)CC2)cc1OCC(N)=O	-15	-4	9%	4%	u	11%
Cc1ccc(SCC(=O)N2CCOCC2)cc1	35*	23*	33%	u	36%	13%
O=C(Nc1ccc(F)c(Cl)c1)c1ccc2c(=O)n3c(nc2c1)CCCCC3	54*	52*	u	u	-18%	10µM*
Cc1ccc(C(=O)O/N=C(\N)c2ccc(Br)cc2)cc1C	130*	42*	-20%	22%	45%	-6%
O=C(CCc1nc(-c2ccc(Cl)cc2)no1)NC1CCCCC1	-6	-4	-19%	14%	-28%	12%
COCCNc1nc(-c2ccccc2OC)nc2ccccc12	x	x	x	x	-3%	x
CCOc1ccc(S(=O)(=O)NCCC(=O)N2CC=C(c3ccccc3)CC2)cc1	x	x	x	x	u	22µM*
Cc1sc2ncnc(SCC(=O)NCC3CCCO3)c2c1C (stereo unspecified)	x	x	x	x	-3%	u
c1ccc(Cn2c(CNc3nc4ccccc4n3CCN3CCOCC3)nc3ccccc32)cc1	-7	-3	-3%	u	-17%	4%
CC(=O)CCc1c(C)nc2ccc(C)cc2c1Cl	36	16	-5%	9%[46.1 µM]	23%	-12%
CCc1cccc(OCC(=O)Nc2ccc(S(=O)(=O)N3CCCC3)cc2)c1	-33	-2	-29%[46.1 µM]	-14%[46.1 µM]	-29%	11µM*
O=[N+]([O-])c1ccc(O)c(-c2nc(-c3ccccc3)c(-c3cccs3)[nH]2)c1	0	-4	u	u	u	6.3µM*
CCN(CC)C(=O)c1cccc(-c2csc(C(C)(O)c3cccc(F)c3)n2)c1 (stereo unspecified)	x	x	x	x	25µM*	x
COc1ccc(CNC(=O)C2CCN(C(=O)c3ccc(-c4ccccc4)cc3)CC2)cc1	-4	-2	2.5µM*	u	u	0%
Cc1ccccc1NS(=O)(=O)c1cc(C(=O)NCc2ccco2)ccc1C	18	-1	1.6µM*	-7%	8%	u
Cc1ccc(Nc2nc(N)nc(CSc3nncn3C)n2)cc1	64*	28*	10%	u	38%	14%
O=C(CSCc1ccccc1)N1CCN(c2ccc(F)cc2)CC1	21	45*	5%	1%	x	12%
SMILES	Shiga inhibitor	CHX counter	Lassa entry inh	Marburg entry inh	FMDV inh	HCV inhibitor
O=c1c2ccccc2nc2n1CCS2(=O)=O	20	1	u	23%[46.1 µM]	32µM*	12%
CC(=O)Nc1ccc(NC(=O)C2(C)Cc3c(-c4ccc(NC(C)=O)cc4)ccnc3O2)cc1 (stereo unspecified)	x	x	x	x	-5%	x
C/C(=N\Nc1nc(N)cc(Cl)n1)c1cccc([N+](=O)[O-])c1	75*	37*	-15%[14.3 µM]	3%	32%	x
COCCn1c(C)cc(/C=C2/SC(=O)N(C(C)C(=O)OC)C2=O)c1C (stereo unspecified)	89*	53*	x	x	2%	-4%
CCOC(=O)c1c(C)[nH]c(C)c1C(=O)COc1ccc(NC(=O)c2ccco2)cc1	-4	-1	-19%	-2%	-28%	-14%
Cc1ccccc1NC(=O)COc1ccccc1C	27	16*	x	x	40%	-16%
CCCCn1c(-c2ccc(C(C)(C)C)cc2)nc2cc3[nH]c(=O)c(C(C)C)nc3cc21	-5	-2	x	x	35µM*	-13%
COc1cc(/C=C/C(=O)CC(=O)/C=C/c2ccc(O)c(OC)c2)ccc1O	56	50	18µM*	u	u	u
